The supplement of paper PMC11732987, “Enantioselective OTUD7B fragment discovery through chemoproteomics screening and high-throughput optimisation” (Communications Chemistry, 2025)

How the values were obtained:
Assay in all cases: log2 ratio of Biotin-Ahx-Ub-VS probe labelling (fragment/DMSO); higher = less target engagement (more negative = stronger competition), active = hit call of the paper (q ≤ 0.05, log2 ratio ≤ -1)
Settings in all cases: compound concentration: 200 uM; treatment time: 3 h
OTUD6B = biological target: T1, OTUD6B (UniProt Q8N6M0)
T1 sequence (whole entry): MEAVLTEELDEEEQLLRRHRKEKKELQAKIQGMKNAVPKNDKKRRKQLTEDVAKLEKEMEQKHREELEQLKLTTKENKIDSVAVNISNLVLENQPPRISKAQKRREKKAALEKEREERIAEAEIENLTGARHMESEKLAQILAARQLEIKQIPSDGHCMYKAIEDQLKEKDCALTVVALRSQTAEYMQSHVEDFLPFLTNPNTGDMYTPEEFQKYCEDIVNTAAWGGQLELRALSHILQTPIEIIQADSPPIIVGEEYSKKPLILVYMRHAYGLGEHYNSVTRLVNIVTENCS
Summary of the method: (§1)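 Fragment (200 µM) or vehicle was incubated for 3 h with triplicate HEK293T lysate samples of 495 µg, which were then treated with Biotin-Ahx-Ub-VS at 0.5 µM final for 1 h. Labelled DUBs were enriched on NeutrAvidin, digested with LysC and trypsin, and analysed by diaPASEF LC-MS/MS. Values are average log2 fragment/vehicle ratios from an unpaired t-test on global-median-normalised Spectronaut label-free quantities, using proteins with ≥2 unique peptides.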

OTUD7B = biological target: T2, OTUD7B (UniProt Q6GQQ9)
T2 sequence (whole entry): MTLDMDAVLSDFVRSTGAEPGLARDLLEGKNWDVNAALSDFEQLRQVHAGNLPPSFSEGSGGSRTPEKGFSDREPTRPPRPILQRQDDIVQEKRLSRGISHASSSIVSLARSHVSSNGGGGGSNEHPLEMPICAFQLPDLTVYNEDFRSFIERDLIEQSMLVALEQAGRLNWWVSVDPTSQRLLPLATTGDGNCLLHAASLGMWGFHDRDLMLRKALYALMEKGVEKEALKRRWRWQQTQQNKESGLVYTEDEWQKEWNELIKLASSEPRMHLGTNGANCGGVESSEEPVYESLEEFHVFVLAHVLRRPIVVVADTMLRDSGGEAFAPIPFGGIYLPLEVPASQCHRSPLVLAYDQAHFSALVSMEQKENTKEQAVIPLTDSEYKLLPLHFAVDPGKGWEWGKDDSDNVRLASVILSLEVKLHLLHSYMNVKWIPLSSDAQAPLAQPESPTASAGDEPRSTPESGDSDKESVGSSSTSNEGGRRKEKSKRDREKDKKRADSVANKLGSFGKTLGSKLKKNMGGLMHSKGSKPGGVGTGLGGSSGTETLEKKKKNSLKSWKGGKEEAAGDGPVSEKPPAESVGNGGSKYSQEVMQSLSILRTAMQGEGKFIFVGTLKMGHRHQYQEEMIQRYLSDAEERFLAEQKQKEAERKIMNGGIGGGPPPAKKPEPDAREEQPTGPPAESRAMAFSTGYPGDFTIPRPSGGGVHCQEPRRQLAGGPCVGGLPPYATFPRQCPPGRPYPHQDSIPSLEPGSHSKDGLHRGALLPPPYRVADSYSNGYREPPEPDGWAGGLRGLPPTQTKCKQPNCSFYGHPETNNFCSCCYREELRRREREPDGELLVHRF
Summary of the method: as §1

PRPF8 = PRPF8 (UniProt Q6P2Q9)
Summary of the method: as §1

PSMD7 = biological target: T3, PSMD7 (UniProt P51665)
T3 sequence (whole entry): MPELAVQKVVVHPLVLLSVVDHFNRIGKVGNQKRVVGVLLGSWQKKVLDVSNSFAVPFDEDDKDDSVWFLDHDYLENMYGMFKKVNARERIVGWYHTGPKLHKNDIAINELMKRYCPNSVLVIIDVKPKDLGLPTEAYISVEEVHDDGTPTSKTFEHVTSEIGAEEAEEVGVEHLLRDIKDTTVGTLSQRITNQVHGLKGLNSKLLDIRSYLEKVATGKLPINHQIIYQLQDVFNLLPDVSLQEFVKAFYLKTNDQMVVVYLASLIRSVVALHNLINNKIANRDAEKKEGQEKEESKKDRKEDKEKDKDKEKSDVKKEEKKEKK
Summary of the method: as §1

UCHL1 = UCHL1 (UniProt P09936)
Summary of the method: as §1

UCHL3 = biological target: T4, UCHL3 (UniProt P15374)
T4 sequence (whole entry): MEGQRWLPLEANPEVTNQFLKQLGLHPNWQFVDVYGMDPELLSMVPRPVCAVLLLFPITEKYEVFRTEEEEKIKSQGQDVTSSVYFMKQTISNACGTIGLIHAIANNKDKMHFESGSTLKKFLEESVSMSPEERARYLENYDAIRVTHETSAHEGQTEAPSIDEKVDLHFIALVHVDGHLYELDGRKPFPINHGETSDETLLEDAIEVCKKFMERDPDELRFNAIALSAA
Summary of the method: as §1

UCHL5 = biological target: T5, UCHL5 (UniProt Q9Y5K5)
T5 sequence (whole entry): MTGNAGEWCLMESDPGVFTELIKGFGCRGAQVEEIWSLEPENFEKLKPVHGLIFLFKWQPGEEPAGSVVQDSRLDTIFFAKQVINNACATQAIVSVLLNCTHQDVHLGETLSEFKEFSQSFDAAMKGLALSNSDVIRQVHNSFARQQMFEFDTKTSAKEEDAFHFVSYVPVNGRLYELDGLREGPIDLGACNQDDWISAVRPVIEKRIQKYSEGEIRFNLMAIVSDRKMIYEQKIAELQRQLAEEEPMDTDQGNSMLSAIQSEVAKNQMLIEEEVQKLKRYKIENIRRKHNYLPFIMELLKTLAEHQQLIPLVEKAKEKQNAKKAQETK
Summary of the method: as §1

USP10 = USP10 (UniProt Q14694)
Summary of the method: as §1

USP15 = biological target: T6, USP15 (UniProt Q9Y4E8)
T6 sequence (whole entry): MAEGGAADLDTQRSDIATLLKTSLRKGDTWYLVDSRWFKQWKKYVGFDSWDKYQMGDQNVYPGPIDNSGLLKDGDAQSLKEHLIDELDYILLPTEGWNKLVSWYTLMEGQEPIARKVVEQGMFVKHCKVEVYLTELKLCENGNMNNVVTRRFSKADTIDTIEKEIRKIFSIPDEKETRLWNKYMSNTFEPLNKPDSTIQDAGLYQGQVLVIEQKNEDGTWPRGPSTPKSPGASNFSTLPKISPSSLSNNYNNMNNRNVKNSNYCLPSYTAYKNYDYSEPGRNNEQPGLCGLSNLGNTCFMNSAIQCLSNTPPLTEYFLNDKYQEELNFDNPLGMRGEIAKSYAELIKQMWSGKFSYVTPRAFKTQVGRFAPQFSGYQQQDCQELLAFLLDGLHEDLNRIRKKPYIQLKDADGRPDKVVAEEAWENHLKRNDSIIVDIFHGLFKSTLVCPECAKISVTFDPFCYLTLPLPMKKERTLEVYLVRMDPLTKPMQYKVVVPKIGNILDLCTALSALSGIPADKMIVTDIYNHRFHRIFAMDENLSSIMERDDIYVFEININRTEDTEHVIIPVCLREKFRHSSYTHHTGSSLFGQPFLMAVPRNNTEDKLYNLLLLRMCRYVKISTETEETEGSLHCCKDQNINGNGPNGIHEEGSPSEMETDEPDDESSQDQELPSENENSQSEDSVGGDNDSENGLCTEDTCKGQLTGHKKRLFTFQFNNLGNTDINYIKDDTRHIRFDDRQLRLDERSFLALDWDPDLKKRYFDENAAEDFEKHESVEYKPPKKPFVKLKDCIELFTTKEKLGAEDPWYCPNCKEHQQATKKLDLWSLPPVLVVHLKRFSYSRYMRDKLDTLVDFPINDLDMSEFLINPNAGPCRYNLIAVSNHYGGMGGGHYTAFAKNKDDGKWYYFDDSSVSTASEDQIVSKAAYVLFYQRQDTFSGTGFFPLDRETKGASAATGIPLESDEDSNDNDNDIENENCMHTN
Summary of the method: as §1

USP16 = USP16 (UniProt Q9Y5T5)
Summary of the method: as §1

Measured: log2 ratio of Biotin-Ahx-Ub-VS probe labelling

Chain of USP10 (Q14694 whole entry): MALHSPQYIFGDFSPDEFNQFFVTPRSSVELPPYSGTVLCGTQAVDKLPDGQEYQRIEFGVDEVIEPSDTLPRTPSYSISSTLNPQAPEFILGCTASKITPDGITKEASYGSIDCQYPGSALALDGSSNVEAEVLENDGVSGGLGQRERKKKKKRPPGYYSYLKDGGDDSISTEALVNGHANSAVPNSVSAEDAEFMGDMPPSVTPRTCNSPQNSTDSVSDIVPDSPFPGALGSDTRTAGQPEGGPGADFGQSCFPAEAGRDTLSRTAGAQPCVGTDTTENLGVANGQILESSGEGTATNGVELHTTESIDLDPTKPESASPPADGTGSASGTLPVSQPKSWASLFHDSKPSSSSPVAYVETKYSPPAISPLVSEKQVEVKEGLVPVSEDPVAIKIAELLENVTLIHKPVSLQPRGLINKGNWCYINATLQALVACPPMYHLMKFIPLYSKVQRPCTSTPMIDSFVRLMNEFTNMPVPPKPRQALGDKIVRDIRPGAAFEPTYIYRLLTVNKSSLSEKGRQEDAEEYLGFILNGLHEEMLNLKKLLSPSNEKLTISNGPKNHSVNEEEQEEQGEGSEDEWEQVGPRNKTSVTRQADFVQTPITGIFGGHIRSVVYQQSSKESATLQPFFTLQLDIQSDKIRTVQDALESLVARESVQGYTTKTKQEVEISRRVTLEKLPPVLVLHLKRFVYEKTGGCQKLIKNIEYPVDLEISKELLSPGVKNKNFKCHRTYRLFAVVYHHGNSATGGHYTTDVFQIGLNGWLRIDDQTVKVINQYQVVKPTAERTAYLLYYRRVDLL
Chain of USP16 (Q9Y5T5 whole entry, looked up): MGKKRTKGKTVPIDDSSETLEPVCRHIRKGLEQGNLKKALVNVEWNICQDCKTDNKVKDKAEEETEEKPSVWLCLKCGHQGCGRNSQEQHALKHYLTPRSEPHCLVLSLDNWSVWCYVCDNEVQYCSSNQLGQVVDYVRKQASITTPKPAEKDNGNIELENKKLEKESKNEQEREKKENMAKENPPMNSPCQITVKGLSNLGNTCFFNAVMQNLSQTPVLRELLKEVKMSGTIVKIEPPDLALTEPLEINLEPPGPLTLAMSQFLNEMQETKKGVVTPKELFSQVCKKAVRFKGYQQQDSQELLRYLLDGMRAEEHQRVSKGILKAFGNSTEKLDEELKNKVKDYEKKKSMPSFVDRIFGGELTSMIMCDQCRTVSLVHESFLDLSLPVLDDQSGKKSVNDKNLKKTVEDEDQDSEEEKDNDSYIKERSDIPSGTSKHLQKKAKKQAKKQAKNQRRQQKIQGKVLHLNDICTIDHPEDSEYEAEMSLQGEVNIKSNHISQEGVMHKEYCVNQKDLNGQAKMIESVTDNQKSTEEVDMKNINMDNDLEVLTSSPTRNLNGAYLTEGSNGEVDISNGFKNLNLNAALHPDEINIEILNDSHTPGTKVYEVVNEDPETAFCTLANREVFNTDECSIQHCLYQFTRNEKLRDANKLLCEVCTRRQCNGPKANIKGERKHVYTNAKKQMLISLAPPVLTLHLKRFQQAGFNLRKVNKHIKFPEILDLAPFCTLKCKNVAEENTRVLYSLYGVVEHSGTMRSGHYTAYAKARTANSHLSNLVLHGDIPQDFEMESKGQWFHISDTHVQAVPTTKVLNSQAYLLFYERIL
Chain of UCHL1 (P09936 whole entry, looked up): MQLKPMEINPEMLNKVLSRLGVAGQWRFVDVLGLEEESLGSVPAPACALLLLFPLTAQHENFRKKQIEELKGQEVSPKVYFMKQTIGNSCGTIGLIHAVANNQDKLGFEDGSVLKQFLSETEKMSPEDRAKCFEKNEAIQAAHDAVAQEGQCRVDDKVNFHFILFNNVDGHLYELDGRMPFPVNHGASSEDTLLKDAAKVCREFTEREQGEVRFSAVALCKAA

C[C@H]1CN(C(=O)CCl)CCN1C(=O)c1cnn(C)c1.Cl
active: UCHL1 -2.38
inactive: OTUD6B -0.288 | OTUD7B -0.168 | PRPF8 0.144 | PSMD7 -0.0809 | UCHL3 0.376 | UCHL5 -0.259 | USP10 0.0256 | USP15 -0.149 | USP16 -0.146
